# Data taken from PubChem BioAssay (NCI).
# Where “and” joins values, the source holds several entries; their conditions need not be identical. Equal entries are not always repeated. Compounds without any hit were thinned out: in the full panel of roughly 83,000, 20% have a hit.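 The test compound was applied at a single concentration to cells in 96-well plates for 48 hours, and percent growth was recorded.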 Calls of active or inactive are those of the source. Rule for the calls: active = growth percent below 10; inactive = the rest.
# System: OVCAR-3 ovarian
# Assay: NCI-60 one-dose screen, 48 h (100 = growth as untreated, 0 = no growth, -100 = all killed)
# Conditions: 10 µM unless noted
row,Compound,growth
1,CN(C)C(=O)c1cc2cnc(Nc3ccc(-c4csc5c(=S)cc(N6CCOCC6)oc45)cc3)nc2n1C1CCCC1,13.6% (inactive)
2,CN1CCN(c2ccc(/C=C/C(=O)c3ccc(O)cc3)cc2)CC1,106% (inactive)
3,CCCCC(NC(=O)CN1C(=O)/C(=C/C(C)=C/c2ccccc2)SC1=S)C(=O)O (stereo not drawn),112% (inactive)
4,CC1(Cc2ccccc2)CC2=C(C(=O)O1)C(c1ccccc1)NC(=O)N2 (stereo not drawn),109% (inactive)
5,COc1ccc(-c2nc(Cl)c3c(C)nn(-c4ccc(F)cc4)c3n2)cc1,106% (inactive)
6,CCCCn1c(C(=O)c2c[nH]c3ccccc23)n[nH]c1=S,106% (inactive)
7,COc1ccc(/C=C2\COc3ccc(O)c(O)c3C2=O)c(OC)c1OC,9.03% (active)
8,C=C(CN1CC=CCC1)[C@@H]1CC[C@]2(COC(C)=O)CC[C@]3(C)[C@H](CC[C@@H]4[C@@]5(C)CC[C@H](O)C(C)(C)[C@@H]5CC[C@]43C)[C@@H]12,100% (inactive)
9,O=[N+]([O-])c1ccc(S(=O)Cc2ccccc2)c([N+](=O)[O-])c1 (stereo not drawn),13.9% (inactive) and -74.6% (active)
10,O=C(Cn1cc(CN2CCN(c3ccnc4cc(Cl)ccc34)CC2)nn1)Nc1cccc([N+](=O)[O-])c1,87.9% (inactive)
11,Nc1n[nH]c2cccc(C#Cc3cccc(NC(=O)c4ccc(N5CCOCC5)c(C(F)(F)F)c4)c3)c12,34.9% (inactive)
12,COC1=CC(=O)C(OC)=C(O)C1=O,105% (inactive)
13,CONC1=Nc2cc(NC(N)=NCc3ccccc3)c(N(C)C3CCCCC3)cc2OC1,77.4% (inactive)
14,Cc1ccc(NC(=O)c2ccc(CN3CCN(C)CC3)cc2)cc1Nc1nccc(-c2cccnc2)n1,110% (inactive) and 84% (inactive)
15,Fc1ccc(NC(c2ccc(F)cc2)C2CCN(CCCCc3ccccc3)CC2)cc1 (stereo not drawn),34% (inactive)
16,COc1ccc2c(O)c(/C=C3\N=Nc4nc(C)ccc43)oc2c1CC1CCNCC1,83.8% (inactive)
17,COc1ccc(C(=O)N/N=C/c2ccc(O)cc2O)cc1Nc1ccnc(C(F)(F)F)c1,78.5% (inactive)
18,COc1ccc(-c2cc(-c3cc(OC)c(OC)c(OC)c3)c(C#N)c(=O)n2CCCCC(=O)O)cc1,99.6% (inactive)
19,COc1cc(-c2[nH]ncc2Nc2ccc(Cl)cc2)cc(OC)c1OC,86.1% (inactive)

row,Compound,growth
1,Nc1ccc(S(=O)(=O)c2ccc(N)cc2)cc1,121% (inactive) and 112% (inactive)
2,C/C(=C(\c1ccc(OCCN2CCOCC2)cc1)c1ccc(OC(=O)C2CCCCC2)cc1)c1ccc(Cl)cc1,97% (inactive)
3,CCN(CC)CCOc1ccc(/C(=C(\Cl)c2ccccc2)c2ccccc2)cc1,76.9% (inactive) and 118% (inactive)
4,CSc1nnc(-c2cc3c([nH]c4ccccc43)c(-c3cccc(O)c3)n2)n1-c1ccc(C)cc1,1.33% (active)
5,COc1ccc(/C(C)=C(\c2ccc(OCCN3CCCCCC3)cc2)c2ccc(OC(=O)C3CCCCC3)cc2)cc1,-86.9% (active)
6,N=C1/C(=C2\NC3C=CC=CC3S2)C(c2ccc(Cl)cc2)C2C(=O)N(c3ccccc3)C(=S)N12 (stereo not drawn),106% (inactive)
7,Nc1nc(Nc2cccnc2)sc1C(=O)c1ccccc1F,9.96% (active)
8,COCCOc1cc2ncnc(N3CCN(S(=O)(=O)c4ccccc4Cl)CC3)c2cc1OCCOC,91.5% (inactive)
9,O=C1/C(=C/c2ccc(F)c(F)c2)CN(C(=O)C(Cl)Cl)C/C1=C\c1ccc(F)c(F)c1,-97% (active)
10,O=C([C@H]1C[C@H]1c1ccc(S(F)(F)(F)(F)F)cc1)N1CCN(c2cc(Cl)ccc2C(F)(F)F)CC1,100% (inactive)
11,O=C(NNc1ccccc1)c1ncc[nH]1,64.3% (inactive)
12,COc1cccc(C2C(C#N)=C(N)Oc3cc(OCCCCCC[P+](c4ccccc4)(c4ccccc4)c4ccccc4)ccc32)c1 (stereo not drawn),-81.3% (active)
13,CCOC(=O)N(O)c1ccc(/C=C/c2ccccc2)cc1,34% (inactive) and 28% (inactive)
14,CN(C)CCN1C(=O)c2c(c3c4ccccc4n4c3c3c2c2ccccc2n3C2CC(O)C(O)C4(C)O2)C1=O (stereo not drawn),41.4% (inactive)
15,O=C(CCCOc1ccc(Br)cc1)Nc1ncc(Cc2ccc(F)cc2)s1,81% (inactive)
16,COc1cc(NC2CCCCC2O)c2nc(-c3ccc(Cl)cc3)ccc2c1 (stereo not drawn),88.1% (inactive) and 112% (inactive)
17,O=C(O)C1C2CCC1C(O)C2 (stereo not drawn),108% (inactive) and 96.9% (inactive)
18,C=C1CC[C@@H]2[C@](C)(COC(C)=O)[C@H](OC(C)=O)CC[C@@]2(C)[C@@H]1CC(Nc1ccc(S(=O)(=O)Nc2nccs2)cc1)C1=CCOC1=O (stereo partly drawn),-70.2% (active)
19,Nc1nc(Nc2ccc(F)cc2)nn1C(=O)c1cc(Cl)ccc1Cl,72.7% (inactive)
